# Results filed as inconclusive are left out. Calls of active or inactive are those of the source. How the source made its calls: active means hit-call score of the fitted dose curve at least 0.9, where 1 is the maximum; inconclusive means response in the unintended direction; inactive means score below 0.9.
# Target: Estrogen receptor (Homo sapiens) (UniProt P03372)
# Experiment: CCTE_Deisenroth_AIME_384WELL_LUC_Active: CCTE's 384-well Estrogen Receptor Transactivation Assay with AIME metabolic competence (ERTA luciferase; metabolism positive), Deisenroth Lab (AID 2284030)
# Outline: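 AIME metabolism-positive mode: chemicals 0.002 - 200 uM, 2 h with alginate-bound PB/BNF-induced rat S9 → medium to VM7Luc4E2 ERTA, 24 h → luciferase. Positive fit vs 17beta-estradiol; n=4 typical.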
# Chain of Estrogen receptor (Homo sapiens) (P03372 whole entry, looked up): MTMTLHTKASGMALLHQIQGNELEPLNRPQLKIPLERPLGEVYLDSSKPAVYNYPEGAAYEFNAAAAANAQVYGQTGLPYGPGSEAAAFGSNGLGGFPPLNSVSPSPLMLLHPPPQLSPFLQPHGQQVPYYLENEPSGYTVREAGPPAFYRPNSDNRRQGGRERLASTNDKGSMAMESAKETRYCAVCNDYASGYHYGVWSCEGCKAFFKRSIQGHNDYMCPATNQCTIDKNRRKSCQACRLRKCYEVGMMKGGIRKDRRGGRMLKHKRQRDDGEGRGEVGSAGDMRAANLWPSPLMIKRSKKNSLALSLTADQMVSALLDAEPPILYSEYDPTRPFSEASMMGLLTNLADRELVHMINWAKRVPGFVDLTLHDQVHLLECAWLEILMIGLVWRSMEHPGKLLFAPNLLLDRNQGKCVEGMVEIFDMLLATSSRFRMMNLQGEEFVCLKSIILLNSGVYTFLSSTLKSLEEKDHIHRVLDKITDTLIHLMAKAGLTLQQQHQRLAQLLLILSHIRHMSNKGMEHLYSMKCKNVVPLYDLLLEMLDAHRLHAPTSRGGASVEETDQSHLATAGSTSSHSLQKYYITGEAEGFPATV
Structure (SMILES),outcome,AC50
CCCCCC(=O)O,inactive,–
CCNc1cccc(C)c1,inactive,–
COCCOCCOC,inactive,–
CCCCOC(=O)CCCCCCCCC(=O)OCCCC,inactive,–
Cc1ccc(N(C)C)cc1,inactive,–
CNC(=O)[C@H]1O[C@@H](n2cnc3c(NCc4cc(Cl)ccc4OCc4cc(C)no4)ncnc32)[C@H](O)[C@@H]1N,inactive,–
O=c1[nH]cc(F)c(=O)[nH]1,inactive,–
Cc1cccc(C)c1O,inactive,–
CC1=C(/C=C/C(C)=C/C=C/C(C)=C/CO)C(C)(C)CCC1,inactive,–
CCCCCCCC=O,–,27.9 µM (active)
CCOc1ccc2c(c1)C(C)=CC(C)(C)N2,–,34.5 µM (active)
C[C@]12C=CC(=O)C=C1CC[C@@H]1[C@@H]2C(=O)C[C@@]2(C)[C@H]1CC[C@]2(O)C(=O)CO,inactive,–
COc1ccc(C)cc1N,inactive,–
CCCCCCC(=O)OCC,inactive,–
Cc1cc(=O)[nH]c(=S)[nH]1,inactive,–
CC1(C)CC(N=C=O)CC(C)(CN=C=O)C1 (configuration not stated),inactive,–
NCCO,inactive,–
CC1(C)NC(=O)NC1=O,inactive,–
COc1cc(C=O)ccc1O,inactive,–
Cc1cccc([N+](=O)[O-])c1C,inactive,–
CCCCCCCCCCCCCCCCCC(=O)O,inactive,–
O=c1c(O)c(-c2ccc(O)c(O)c2)oc2cc(O)cc(O)c12,–,21.2 µM (active)
